Source: PubChem BioAssay
A-T KAP1 phos = potential ataxia-telangiectasia treatments restoring KAP-1 phosphorylation. F2112 A-T fibroblasts, KAP-1 phosphorylation AlphaLISA; neocarzinostatin DNA damage 30 min before lysis. Potency, µM (top dose mostly 57.5 µM), usual class: activators. 0.19% of 320,000 active; also: nearly all actives have a fitted effect of over 45% in size
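hTERT-immortalized A-T patient fibroblasts (F2112), 500 cells/well in OPTI-MEM, 1% FBS, got compounds for 60 min, then NCS for 30 min at 37C. Lysates were then assayed for phospho-KAP-1 by AlphaLISA (anti-pKAP1 donor, anti-KAP1 acceptor beads), 6 hr at 25C.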
TRPV1 ag = activates the human vanilloid receptor TRPV1; TRPV1-expressing cells, Fluo-8 calcium influx, agonist mode; 0.19% of 320,000 active; AID 540275; Q8NER1; activation, % at 8.33 µM; in the data active = activation above about 80%; inconclusive = between about 30% and that limit
Target sequence (Q8NER1 whole entry, looked up): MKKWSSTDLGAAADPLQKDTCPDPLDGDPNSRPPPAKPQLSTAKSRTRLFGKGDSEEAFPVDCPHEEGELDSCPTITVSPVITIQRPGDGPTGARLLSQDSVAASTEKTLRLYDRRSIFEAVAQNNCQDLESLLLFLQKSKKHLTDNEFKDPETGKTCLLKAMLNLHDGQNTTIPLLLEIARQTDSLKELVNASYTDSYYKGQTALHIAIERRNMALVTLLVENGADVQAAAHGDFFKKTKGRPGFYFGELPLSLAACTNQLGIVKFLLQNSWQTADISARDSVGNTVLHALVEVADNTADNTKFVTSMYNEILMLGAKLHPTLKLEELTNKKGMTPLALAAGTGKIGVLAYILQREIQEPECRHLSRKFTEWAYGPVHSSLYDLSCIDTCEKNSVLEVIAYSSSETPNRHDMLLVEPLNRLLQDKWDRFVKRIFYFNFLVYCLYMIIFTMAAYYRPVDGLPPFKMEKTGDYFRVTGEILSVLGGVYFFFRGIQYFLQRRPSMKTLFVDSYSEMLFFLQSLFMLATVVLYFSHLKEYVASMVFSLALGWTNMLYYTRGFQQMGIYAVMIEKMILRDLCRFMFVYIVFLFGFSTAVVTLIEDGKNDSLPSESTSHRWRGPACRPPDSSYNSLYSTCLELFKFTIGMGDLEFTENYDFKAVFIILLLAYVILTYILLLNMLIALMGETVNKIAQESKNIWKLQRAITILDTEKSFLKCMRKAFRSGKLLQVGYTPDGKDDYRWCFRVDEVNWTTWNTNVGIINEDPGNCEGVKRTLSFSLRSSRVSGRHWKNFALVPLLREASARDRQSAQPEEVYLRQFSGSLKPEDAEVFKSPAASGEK
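Cells expressing TRPV1 were dye-loaded with Fluo-8 and read kinetically: 10 s baseline, 3 min after compound (agonist portion), then 2 min after EC20 capsaicin (allosteric enhancer portion). Calcium-bound dye fluorescence at 480/520 nm.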
IMPase Li inh = IMPase inhibition in cells with lithium potentiation | 0.35% of 210,000 active | Potency, µM (titrated, usually from 59.4 µM), hits mostly inhibitors | CHO-M1 cells, IP1 TR-FRET (IP-One), carbachol + lithium;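 also: IP1 builds up when IMPase is blocked and the TR-FRET signal falls; nearly all actives have a fitted effect of over 50% in size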
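CHO cells stably expressing M1 receptor (2000/well, cultured 16–30 h) treated 30 min at 37C with compound plus low lithium. Cytosolic IP1 by TR-FRET (665/620 ratio and 620 channel) after 10 min lysis; AC50 by Hill fit.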
TRPV1 potentiator = potentiators of human vanilloid receptor 1 (TRPV1); Q8NER1; TRPV1-expressing cells, Fluo-8 calcium influx, capsaicin EC20 potentiation; potentiation, % at 8.33 µM; 0.02% of 320,000 active; in the data active = potentiation above about 80%; inconclusive = between about 30% and that limit
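Cells expressing TRPV1 were dye-loaded with Fluo-8 and read kinetically: 10 s baseline, 3 min after compound (agonist portion), then 2 min after EC20 capsaicin (allosteric enhancer portion). Calcium-bound dye fluorescence at 480/520 nm.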
Numbers stand for hits; [ ] = remark or other dose. This is a sample that favours compounds with a hit; in the whole collection about 0.55% have one here. Unless noted, calls follow the shape of the dose curve; as a rule, active = well fitted curve in the direction sought with a large enough effect; inconclusive = small, poorly fitted or top-dose-only effect, or another doubt; inactive = no such curve, though single readings can be large; an effect the other way counts as inactive or inconclusive.

For CNc1ncnc2ccc(-c3c(C)noc3C)cc12 the results were A-T KAP1 phos inactive, TRPV1 ag inactive and TRPV1 potentiator inactive.
`Cc1nc(NC(=O)c2ccc(F)cc2)sc1C(=O)Nc1ccc2c(c1)CCC2` gave A-T KAP1 phos inactive and IMPase Li inh 22µM.
`NS(=O)(=O)c1ccc(CCNC(=O)c2cc(-c3ccccn3)nc3ccc(Br)cc23)cc1` gave A-T KAP1 phos inactive, TRPV1 ag inconclusive, IMPase Li inh 11µM and TRPV1 potentiator inactive.
`FC(F)(F)c1cc(NC(=S)N2c3ccccc3-n3cccc3[C@H]2c2cccnc2)cc(C(F)(F)F)c1` gave IMPase Li inh inactive.
CCN1N=C(c2ccccc2)Cn2c1nc1ccccc12 was read as TRPV1 ag 90, IMPase Li inh inactive and TRPV1 potentiator inactive.
COC(=O)c1cc(=O)c(O)c2c(O)c(O)ccc2c1 was read as IMPase Li inh inactive.
`COc1ccc(-c2sc3ccc(OC)cc3c2C#Cc2cncn2C)cc1` gave A-T KAP1 phos 28µM.
For FC(F)(F)c1nc(=S)c2ccccc2[nH]1 the results were A-T KAP1 phos inactive, TRPV1 ag inactive, IMPase Li inh 3.2µM and TRPV1 potentiator inactive.
Screening Cc1ccc(C(O)c2nc3ccccc3n2C(C)C)cc1 (centres undefined) returned A-T KAP1 phos inactive, TRPV1 ag inactive, IMPase Li inh inactive and TRPV1 potentiator inactive.
`CCCCCC(O)(c1ccccc1)C(CN1CCOCC1)c1ccccc1` (centres undefined) gave A-T KAP1 phos 32µM, TRPV1 ag inactive and TRPV1 potentiator inactive.
For COc1ccc(C(O)c2nc3ccccc3n2C(C)C)cc1 (centres undefined) the results were A-T KAP1 phos 28µM, TRPV1 ag inactive and TRPV1 potentiator inconclusive.
For COc1ccc2c3c(c(=O)oc2c1)C1O[C@](c2ccsc2)(Cc2cc(C#N)ccc21)O3 the results were A-T KAP1 phos inactive[11.5 µM], TRPV1 ag inactive and TRPV1 potentiator inactive.
For CCC(C)Sc1cc(-c2nc3ccccn3c2NC2CCCCC2)ccc1OC (centres undefined) the results were A-T KAP1 phos 32µM, TRPV1 ag inactive and TRPV1 potentiator inactive.
For C=CCn1c(NS(=O)(=O)c2ccccc2)c(S(=O)(=O)c2ccc(C)cc2)c2nc3ccccc3nc21 the results were A-T KAP1 phos 22µM, TRPV1 ag inactive, IMPase Li inh inconclusive and TRPV1 potentiator inactive.
Screening Cc1cc2c(s1)c1c(n2C)C(=O)N(Cc2ccccc2F)C1 returned A-T KAP1 phos inactive.
For O=C(c1cc(-c2cccnc2)nc2ccc(Br)cc12)N1CCN(c2ncccn2)CC1 the results were A-T KAP1 phos inactive, TRPV1 ag inactive, IMPase Li inh 11µM and TRPV1 potentiator inactive.
Screening CCC(C)Sc1ccc(-c2nc3ccc(C)cn3c2NC2CCCCC2)cc1 (centres undefined) returned A-T KAP1 phos inactive, TRPV1 ag inactive and TRPV1 potentiator inactive.
For Cc1nnsc1C(=O)NC1CCCc2c1cnn2-c1ccccc1F (centres undefined) the results were A-T KAP1 phos inactive, TRPV1 ag inconclusive and TRPV1 potentiator inactive.
For Cc1c(CCC(=O)NCCCCCC(=O)O)c(=O)oc2cc3occ(-c4ccccc4)c3cc12 the results were A-T KAP1 phos 8.9µM, TRPV1 ag inactive and TRPV1 potentiator inactive.
CC(C)C(O)(C(C)C)C(C)C was read as IMPase Li inh inactive.
`CCCC(O)(c1ccc(CC)cc1)C(CN1CCOCC1)c1ccccc1` (centres undefined) gave A-T KAP1 phos 32µM, TRPV1 ag inconclusive and TRPV1 potentiator inactive.
For Cc1nnsc1C(=O)NC1CCCc2c1cnn2-c1ccc(C(C)(C)C)cc1 (centres undefined) the results were A-T KAP1 phos inactive, TRPV1 ag 85 and TRPV1 potentiator inactive.
`O=S(=O)(Nc1c(S(=O)(=O)c2ccccc2)c2nc3ccccc3nc2n1C1CCCCC1)c1ccccc1` gave A-T KAP1 phos inactive, TRPV1 ag inactive, IMPase Li inh inactive and TRPV1 potentiator inactive.
Screening Cc1ccc(/C=N/N(C)S(=O)(=O)c2ccc(C)cc2)cc1 returned A-T KAP1 phos 28µM, TRPV1 ag inactive and TRPV1 potentiator inactive.
Screening Oc1ccc(Cl)cc1C1C=C(c2ccc3c(c2)OCO3)NC(c2cc(Br)ccc2F)N1 (centres undefined) returned TRPV1 ag inactive and TRPV1 potentiator inactive.
Screening C/C(N=NC(=[SH+])SCc1ccccc1)=C1\C=CC=CN1.[Cl][Cu] returned IMPase Li inh inactive.
`O[C@@H](c1cc([C@@]23C[C@H]4CC[C@@H]2C[C@H](C4)C3)nc2c(Cl)cc(Cl)cc12)C1CCCCN1` (some centres undefined) gave IMPase Li inh inactive.
`Cc1ccc(NC(=O)CN(C)Cc2cc(=O)n3ccsc3n2)cc1` gave A-T KAP1 phos 13µM, TRPV1 ag inactive and TRPV1 potentiator inactive.
`Cc1ccc(S(=O)(=O)c2c(N)n(Cc3ccco3)c3nc4ccccc4nc23)cc1` gave A-T KAP1 phos 32µM, TRPV1 ag inactive, IMPase Li inh inactive and TRPV1 potentiator inactive.
Cc1c(CC(=O)NCCCC(=O)O)c(=O)oc2cc3occ(-c4ccccc4)c3cc12 was read as A-T KAP1 phos inactive, TRPV1 ag inactive and TRPV1 potentiator inactive.
Screening CCC(C)Sc1cccc(-c2nc3ccc(C)cn3c2NC2CCCCC2)c1 (centres undefined) returned A-T KAP1 phos 25µM, TRPV1 ag inconclusive and TRPV1 potentiator inconclusive.
Screening CC(C)(C)OC(=O)[C@H](C1N[C@@H](C(=O)O)C(C)(C)S1)N1C(=O)c2ccccc2C1=O (some centres undefined) returned IMPase Li inh inactive.
For Cc1nc(=S)c2ccccc2[nH]1 the results were A-T KAP1 phos inactive, TRPV1 ag inactive, IMPase Li inh inactive and TRPV1 potentiator inactive.
For O=C(Nc1ccccn1)c1cc(-c2cccnc2)nc2ccc(Br)cc12 the results were A-T KAP1 phos inactive, TRPV1 ag inactive, IMPase Li inh 11µM and TRPV1 potentiator inactive.
Cc1cc(NC(=O)c2cc(-c3ccccn3)nc3ccc(Br)cc23)no1 was read as A-T KAP1 phos inactive, TRPV1 ag inconclusive and TRPV1 potentiator inactive.
Screening NC(=O)/N=C(\N)NC(=O)c1ccccc1 returned IMPase Li inh inactive.
Screening Cc1noc(NC(=O)Nc2ccccc2F)c1C#N returned IMPase Li inh inactive.
Screening CCCCCCC(O)(c1ccccc1)C(CN1CCOCC1)c1ccccc1 (centres undefined) returned A-T KAP1 phos inactive, TRPV1 ag inactive and TRPV1 potentiator inactive.
For Cc1cccc(S(=O)(=O)c2c(N)n(Cc3ccco3)c3nc4ccccc4nc23)c1 the results were A-T KAP1 phos inactive, TRPV1 ag inactive, IMPase Li inh inactive and TRPV1 potentiator inactive.
For Cc1ccccc1-c1cncnc1NCc1cccs1 the results were IMPase Li inh inactive.
O[C@@H](c1cc(-c2ccccc2)nc2c1ccc1ccccc12)C1CCCCN1 (some centres undefined) was read as IMPase Li inh inactive.
